The source of these data is ChEMBL document CHEMBL4513216, “Probing the Open Global Health Chemical Diversity Library for Multistage-Active Starting Points for Next-Generation Antimalarials” (ACS Infect Dis, 2020).

Among all 69,000 compounds or so, about 8,600 (12%) showed an effect of 50% or more. For the sample, strong results were picked, then their nearest neighbours and some compounds at random.

For the test, the system named is Plasmodium berghei. Kind of test: Screen against P. berghei liver stage (PbLuc), transformed with Luciferase, at 10uM. The format is functional, HepG2. To be noted: tested at 10 uM.
With `COc1ccc(-c2cc(C3(O)CCCC3)on2)cc1`, the INHIBITION is reported as -111%. As for `Cn1cc(CN2CCCC(c3nc(O)cc(-c4cccs4)n3)C2)cn1` (stereo unspecified), the INHIBITION is recorded as -15.1%. For `Cc1noc([C@H]2CC[C@@H]3[C@@H](CCN3S(=O)(=O)C3CC3)O2)n1` the value was -6.23%. The value for `CC(C)(C)c1cc(NC(=O)C2COCCO2)n(-c2ccccn2)n1` (stereo unspecified) was 30.7%. Regarding `Cc1ccc(C(CNC(=O)c2cc(CC(C)C)nn2C)N(C)C)cc1` (stereo unspecified), the INHIBITION was determined as -28.8%. For `Cc1[nH]c2c(F)cccc2c1CC(=O)NCCCc1csc(N)n1`, the INHIBITION is given as 1.24%. The value for `COc1ccc(NC(=O)N2CCN(c3ncccn3)CC2)cn1` was -7.11%. For `Cn1cccc1C(=O)N1CCC2(CC1)CN(c1ccsc1)C(=O)CO2`, the INHIBITION came to 71.9%. For `CCc1nc(NC2CCCN(C(=O)C3CC3)C2)c2cnn(C)c2n1` (stereo unspecified) the value was 16%; for `c1csc(CN2CCC3(CC2)COCCN3CC2CC2)n1`, 50.7%; for `O=C(c1cnccn1)N1CCc2ncc(CN3CCOCC3)n2CC1`, 48.6%. For `CS(=O)(=O)NCC1(O)CCCN(C(=O)CCn2cc(Cl)cn2)CC1` (stereo unspecified) the value was -28.7%. In the case of `COCC(=O)NCc1nn(CCN2CCCC2)c(=O)c2ccccc12`, the INHIBITION is reported as 31.3%. For the compound `CCc1nc(C(=O)N2CC(C)CN(C)c3ccccc32)c[nH]1` (stereo unspecified), the INHIBITION is given as -15%. The value for `CC(C)NC(=O)CS(=O)(=O)Cc1coc(-c2ccc(F)cc2)n1` was 33.8%.

With `Cc1nnc(N2CC[C@H]3O[C@H](C(=O)NCc4ccccn4)CC[C@H]32)s1`, the INHIBITION was 21.8%. `CCC(=O)N1CCCC(c2nc(N(C)C)ncc2-c2ccc(F)cc2)C1` (stereo unspecified): the INHIBITION was found to be 73.1%. The value for `O=C(c1cccnc1O)N1CCN(CCc2cccs2)CC1` was 20.45%; that for `CN1CCN(CCO)C(=O)C12CCN(Cc1ccsc1)CC2` was 18.2%. For the compound `CCCc1nc(N2CC[C@@H](c3ccc4ccccc4c3)[C@H](O)C2)no1`, the INHIBITION is listed as 36.7%. The value for `COc1ccc(C2CCCN2C(=O)NCCCn2ccnc2)cc1` (stereo unspecified) was 54.45%; that for `CN(C)S(=O)(=O)N1C[C@@H](Oc2ccccn2)[C@H]2OCCC[C@H]21` was -4.74%. Regarding `COc1ccc(-c2ccccc2CN)c(OC)c1`, the INHIBITION was determined as -58%. For `CC(=O)N1CCN(C(=O)c2sc(-c3ccccc3F)nc2C)CC1`, the INHIBITION is recorded as -10.8%.

`Cc1nc(N2CCOCC2)nc2c1CN(CC(=O)N(C)C)CC2`: the INHIBITION turned out to be 16.8%.

`Cc1cccnc1CNCC1(O)CCCN(CC2CCC2)C1=O` (stereo unspecified): the INHIBITION turned out to be 9.96%. For `Cc1nnc(N2CCOC(Cn3cccn3)C2)c(C#N)c1C` (stereo unspecified) the value was 17.8%.

Turning to `CCc1ccc(CCn2cnc(C#N)n2)cc1`, the INHIBITION amounted to 37.4%. For `O=S(=O)(N[C@@H]1CCO[C@]2(CCN(CC3CCOCC3)C2)C1)C1CC1` the value was 1.48%; for `CC(NC(=O)NCc1ccccn1)c1cccs1` (stereo unspecified), -5.26%. The value for `Nc1nc(N)c2c(n1)OC1(CCN(C(=O)CC3CCCNC3)CC1)C2` (stereo unspecified) was 27.1%; that for `C=C(C)CN1CCN(Cc2cnc(-c3ccccc3C)nc2)CC1` was 9.93%. Regarding `O=C(c1cc(-c2cccnc2)[nH]n1)N1CCCC(Cc2ccccn2)C1` (stereo unspecified), the INHIBITION is recorded as -12.76%. The value for `O=C(Cn1nc(C(F)(F)F)c(Cl)c1C1CC1)NN1CCOCC1` was -3.11%; that for `CC(O)CN1CCN(C(=O)c2cc(Cl)cc3cccnc23)CC1` (stereo unspecified) was 2.75%; that for `Cc1ccoc1C1=NNC(=CN2CCn3c(nnc3C(C)C)C2)O1` was 15.3%. For `CNc1cncc(C2CCCN2c2cc(C)ncn2)n1` (stereo unspecified) the value was 52%; for `CN(C)CCNC(=O)CCC1CCN(C(=O)c2ccc(Cl)cc2O)CC1`, 50.4%. `CO[C@@H]1CCN(Cc2c(C)noc2C)[C@@H]2CN(Cc3ccco3)C[C@@H]21`: the INHIBITION is recorded as 35.5%. The value for `COCC(=O)N1CCC2(CC(=O)N(c3cccc(F)c3)C2)C1` (stereo unspecified) was 63.1%; that for `COc1ccc2cc(NC(=O)CCCNc3ncccn3)cnc2c1` was 46.1%; that for `Cc1nccc(N2CCCC2CCNS(C)(=O)=O)n1` (stereo unspecified) was 10.9%. The value for `Cc1nn(C)c(C)c1C1CCCN1Cc1nnc(C2CC2)n1C` (stereo unspecified) was 50.5%; that for `CS(=O)(=O)NCC1CCCN(C(=O)c2cccc(F)c2)C1` (stereo unspecified) was 38.5%. The value for `Cc1cccc(-n2ncc(C(=O)NCC3CCS(=O)(=O)C3)c2C)c1` (stereo unspecified) was -33.9%; that for `Cc1nn(C)c2nc(C(C)C)cc(C(=O)Nc3n[nH]c(C4CC4)n3)c12` was 45.3%; that for `Cc1cccnc1CNCC1(O)CCCN(CC2CCCCC2)C1=O` (stereo unspecified) was 15.1%.

With `Cc1nc(NC2CCOCC2)cc(C2CCN2S(C)(=O)=O)n1` (stereo unspecified), the INHIBITION is reported as 30.6%. The value for `CNC(=O)[C@@H]1C[C@H]2CN(Cc3c(C)noc3C)C[C@H]2N1C(C)C` was 83.8%; that for `COCCN1C(=O)CCC12CCC(NCc1ccc(OC)cc1)CC2` (stereo unspecified) was 15.3%; that for `Cn1cccc1CNCC1CCCn2cc(C(C)(C)C)nc21` (stereo unspecified) was 22.3%.
